Laboratory results published in PubChem BioAssay.
Calls of active or inactive are those of the source.

Experiments:
Albumin (Bos taurus) = Albumin (Bos taurus) (UniProt P02769); assay: bovine serum albumin binders on microarray, profiling panel, artefact control for SMM control protein annotation, biochemical, small-molecule microarray, Alexa647 label, 635/667 nm fluorescence (AID 1118); conditions: BSA-A647 binding, fluorescence 635 nm, higher = more signal;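 also: score merges 667 nm emission intensity and signal-to-noise per printed compound spot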
[1] = small-molecule microarray binders of probe aXIP, primary screen, biochemical, NeuroSMM set, 635/667 nm fluorescence (AID 1119); conditions: higher = more signal, called active from +8 up or from −8 down;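 also: probe is the protein aXip251-270 applied at 1 µg/mL to compound-printed slides; binding of probe to printed compounds measured as 667 nm fluorescence plus signal to noise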
[2] = small-molecule binders of probe aNOTCH3, primary screen, biochemical, small-molecule microarray, 635/667 nm fluorescence (AID 1120); conditions: higher = more signal;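 also: probe is a biotin-tagged antibody raised against NOTCH3 rather than NOTCH3 protein; score merges spot fluorescence near 667 nm with spot signal to noise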
[3] = small-molecule binders of probe aNOTCH2, primary screen, biochemical, small-molecule microarray, 635/667 nm fluorescence (AID 1121); conditions: higher = more signal;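 also: score merges feature fluorescence read at 667 nm with its signal to noise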
[4] = molecular target: Carbonic anhydrase 2 (Homo sapiens) (UniProt P00918); assay: CAII small-molecule binders, profiling panel, biochemical, small-molecule microarray, Alexa647-labelled CAII (AID 1122); conditions: CAII-A647 binding fluorescence, higher = more signal
[5] = COS7 lysate on small-molecule microarray, probe aHis, 635 nm (AID 1123); conditions: COS7 cell lysate, fluorescence, higher = more signal;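 also: z-score combines 667nm fluorescence intensity with signal-to-noise per printed compound spot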
[6] = compound binding in COS7 lysate, probe aLAP1, primary screen, cell lysate, small-molecule microarray (AID 1124); conditions: probe aLAP1, fluorescence, higher = more signal;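 also: lysate comes from COS7 cells expressing LAP1 and is applied at 0.3 µg/mL; score merges spot fluorescence near 667 nm with signal-to-noise over triplicate slides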
Sam68 (KHDRBS1) = assay: Sam68 small-molecule binders, primary screen, biochemical, small-molecule microarray, 635 nm fluorescence (AID 1125); conditions: small-molecule microarray binding, higher = more signal;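 also: score merges 667 nm channel intensity with signal to noise over triplicate slides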
[7] = test system: Chordin-like protein 2 (CHRDL2); assay: CHRDL2 small-molecule binders, primary screen, biochemical, small-molecule microarray, 635 nm fluorescence (AID 1126); conditions: small-molecule microarray binding, fluorescence 635 nm; higher = more signal;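 also: printed compound slides probed with Chrdl2 protein at 4 µg/mL for 1 h at 4 C; score merges 667 nm emission intensity with signal to noise over three replicate slides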
[8] = molecular target: Concanavalin-A (Canavalia ensiformis) (UniProt P02866); assay: ConA small-molecule binders, primary screen, artefact control for SMM control protein annotation, biochemical, small-molecule microarray, Alexa647 label, 635 nm (AID 1127); conditions: ConA-A647 binding fluorescence, higher = more signal;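 also: z combines 667 nm emission intensity with signal-to-noise across three replicate slides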
[9] = anti-His antibody binders, primary screen, artefact control for SMM control protein annotation, biochemical, small-molecule microarray, 635 nm fluorescence (AID 1128); conditions: anti-His Alexa647 antibody binding, higher = more signal;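 also: score merges feature fluorescence with signal-to-noise for each printed compound spot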
[10] = test system: Human papillomavirus type 1a E7 protein (residues 1-88); assay: HPV1a E7 small-molecule binders, primary screen, biochemical, small-molecule microarray, residues 1-88, 635 nm (AID 1129); conditions: small-molecule microarray binding, fluorescence 635 nm; higher = more signal
[11] = molecular target: Focal adhesion kinase 1 (Homo sapiens) (UniProt Q05397); assay: small-molecule microarray binders of FAK, primary screen, biochemical, 635/667 nm fluorescence, BSA, DTT (AID 1130); conditions: PTK2 binding, 635 nm fluorescence, higher = more signal;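 also: composite of spot emission at 667 nm and signal to noise over triplicate slides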
[12] = test system: Fibrinogen (Alexa647-labelled); assay: fibrinogen binders on compound microarrays, profiling panel, artefact control for SMM control-protein annotation, biochemical, small-molecule microarray, 635/667 nm fluorescence (AID 1131); conditions: fibrinogen-A647 binding fluorescence, higher = more signal;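 also: z-score merges 667 nm fluorescence with per-spot signal-to-noise over triplicate slides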
[13] = molecular target: Follistatin (Homo sapiens) (UniProt P19883); assay: follistatin binders on small-molecule microarrays, primary screen, biochemical, small-molecule microarray, 635/667 nm fluorescence (AID 1132); conditions: FST binding, 635 nm fluorescence, higher = more signal
[14] = molecular target: Fibroblast growth factor 2 (Homo sapiens) (UniProt P09038); assay: FGF2 binders on small-molecule microarrays, primary screen, biochemical, small-molecule microarray, 635/667 nm fluorescence (AID 1133); conditions: small-molecule microarray binding, FGF2, fluorescence 635/667; higher = more signal
[15] = mitochondrial membrane potential change in A549 cells, profiling panel, cell-based, JC-1 fluorescence, basal, 24 h, 100 nL (AID 1138); conditions: higher = more signal;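 also: A549 lung adenocarcinoma cells under basal conditions with no added stimulus; test concentration not given here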
Lefty1 = Lefty1 binders on small-molecule microarrays, primary screen, biochemical, small-molecule microarray, 635/667 nm fluorescence (AID 1139); conditions: small-molecule microarray binding, fluorescence 635/667; higher = more signal
[16] = test system: wheat germ agglutinin (Triticum aestivum), Alexa647-labelled; assay: wheat germ agglutinin binders on compound microarrays, profiling panel, artefact control for SMM control-protein annotation, biochemical, small-molecule microarray, 635/667 nm fluorescence (AID 1140); conditions: WGA-A647 binding, 635 nm fluorescence, higher = more signal;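 also: score merges 667 nm feature emission with signal to noise over triplicate slides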
[17] = molecular target: Luciferin 4-monooxygenase (Photinus pyralis) (UniProt P08659); assay: firefly luciferase enzyme inhibitors, primary screen, biochemical, luminescence, purified enzyme, 2006 set (AID 1141); conditions: SteadyGlo luminescence, 30 min, higher = more signal, called active from +8 up or from −8 down;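 also: cell-free assay with purified firefly luciferase at 100 ng per well in PBS; test concentration not given here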
Chain of Luciferin 4-monooxygenase (Photinus pyralis) (P08659 whole entry, looked up): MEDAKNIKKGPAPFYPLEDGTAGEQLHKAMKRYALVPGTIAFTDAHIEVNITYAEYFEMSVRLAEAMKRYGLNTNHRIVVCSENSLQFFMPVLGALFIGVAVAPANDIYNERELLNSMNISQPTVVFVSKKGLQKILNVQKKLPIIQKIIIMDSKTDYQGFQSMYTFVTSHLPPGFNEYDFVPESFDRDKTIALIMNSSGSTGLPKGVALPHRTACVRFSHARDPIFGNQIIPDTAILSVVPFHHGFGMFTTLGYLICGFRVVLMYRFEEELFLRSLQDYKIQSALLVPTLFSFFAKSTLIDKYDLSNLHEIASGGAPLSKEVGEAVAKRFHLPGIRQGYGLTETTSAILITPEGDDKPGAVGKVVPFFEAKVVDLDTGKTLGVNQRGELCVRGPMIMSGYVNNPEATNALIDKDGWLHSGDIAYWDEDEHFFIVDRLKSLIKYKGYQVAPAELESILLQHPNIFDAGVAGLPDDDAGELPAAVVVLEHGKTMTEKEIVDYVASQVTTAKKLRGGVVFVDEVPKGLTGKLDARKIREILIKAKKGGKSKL

Chain of Albumin (Bos taurus) (P02769 whole entry, looked up): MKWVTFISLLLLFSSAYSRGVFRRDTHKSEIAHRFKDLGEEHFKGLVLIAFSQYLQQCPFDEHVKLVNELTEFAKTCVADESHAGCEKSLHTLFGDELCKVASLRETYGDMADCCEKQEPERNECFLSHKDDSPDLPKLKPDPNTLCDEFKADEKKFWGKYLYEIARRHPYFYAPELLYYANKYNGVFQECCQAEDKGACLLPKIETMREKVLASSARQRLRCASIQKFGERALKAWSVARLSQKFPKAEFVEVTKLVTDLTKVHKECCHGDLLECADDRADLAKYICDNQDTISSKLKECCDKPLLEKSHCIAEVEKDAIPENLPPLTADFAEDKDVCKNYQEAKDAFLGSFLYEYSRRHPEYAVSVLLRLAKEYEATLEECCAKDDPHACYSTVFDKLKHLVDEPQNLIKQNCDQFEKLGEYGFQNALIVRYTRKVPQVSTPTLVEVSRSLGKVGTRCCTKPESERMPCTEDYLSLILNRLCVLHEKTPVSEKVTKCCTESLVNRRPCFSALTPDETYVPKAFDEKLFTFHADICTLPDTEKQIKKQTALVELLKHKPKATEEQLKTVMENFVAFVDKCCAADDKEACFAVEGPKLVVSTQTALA
Chain of Fibroblast growth factor 2 (Homo sapiens) (P09038 whole entry, looked up): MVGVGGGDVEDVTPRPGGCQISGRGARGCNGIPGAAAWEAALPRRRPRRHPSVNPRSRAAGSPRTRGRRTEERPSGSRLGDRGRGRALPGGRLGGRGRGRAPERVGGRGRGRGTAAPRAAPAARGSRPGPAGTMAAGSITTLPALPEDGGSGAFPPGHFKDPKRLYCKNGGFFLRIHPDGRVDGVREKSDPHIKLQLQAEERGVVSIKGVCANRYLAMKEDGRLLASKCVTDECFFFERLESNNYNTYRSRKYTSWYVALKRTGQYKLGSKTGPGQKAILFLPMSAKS
Chain of Concanavalin-A (Canavalia ensiformis) (P02866 whole entry, looked up): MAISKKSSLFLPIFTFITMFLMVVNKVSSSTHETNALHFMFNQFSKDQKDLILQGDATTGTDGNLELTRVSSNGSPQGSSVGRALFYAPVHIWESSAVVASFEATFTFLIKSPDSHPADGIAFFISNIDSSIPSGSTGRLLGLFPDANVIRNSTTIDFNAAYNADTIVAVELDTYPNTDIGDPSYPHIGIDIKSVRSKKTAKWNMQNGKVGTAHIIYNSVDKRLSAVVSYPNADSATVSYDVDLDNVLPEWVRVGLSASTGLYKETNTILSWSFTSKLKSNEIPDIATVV
Chain of Focal adhesion kinase 1 (Homo sapiens) (Q05397 whole entry, looked up): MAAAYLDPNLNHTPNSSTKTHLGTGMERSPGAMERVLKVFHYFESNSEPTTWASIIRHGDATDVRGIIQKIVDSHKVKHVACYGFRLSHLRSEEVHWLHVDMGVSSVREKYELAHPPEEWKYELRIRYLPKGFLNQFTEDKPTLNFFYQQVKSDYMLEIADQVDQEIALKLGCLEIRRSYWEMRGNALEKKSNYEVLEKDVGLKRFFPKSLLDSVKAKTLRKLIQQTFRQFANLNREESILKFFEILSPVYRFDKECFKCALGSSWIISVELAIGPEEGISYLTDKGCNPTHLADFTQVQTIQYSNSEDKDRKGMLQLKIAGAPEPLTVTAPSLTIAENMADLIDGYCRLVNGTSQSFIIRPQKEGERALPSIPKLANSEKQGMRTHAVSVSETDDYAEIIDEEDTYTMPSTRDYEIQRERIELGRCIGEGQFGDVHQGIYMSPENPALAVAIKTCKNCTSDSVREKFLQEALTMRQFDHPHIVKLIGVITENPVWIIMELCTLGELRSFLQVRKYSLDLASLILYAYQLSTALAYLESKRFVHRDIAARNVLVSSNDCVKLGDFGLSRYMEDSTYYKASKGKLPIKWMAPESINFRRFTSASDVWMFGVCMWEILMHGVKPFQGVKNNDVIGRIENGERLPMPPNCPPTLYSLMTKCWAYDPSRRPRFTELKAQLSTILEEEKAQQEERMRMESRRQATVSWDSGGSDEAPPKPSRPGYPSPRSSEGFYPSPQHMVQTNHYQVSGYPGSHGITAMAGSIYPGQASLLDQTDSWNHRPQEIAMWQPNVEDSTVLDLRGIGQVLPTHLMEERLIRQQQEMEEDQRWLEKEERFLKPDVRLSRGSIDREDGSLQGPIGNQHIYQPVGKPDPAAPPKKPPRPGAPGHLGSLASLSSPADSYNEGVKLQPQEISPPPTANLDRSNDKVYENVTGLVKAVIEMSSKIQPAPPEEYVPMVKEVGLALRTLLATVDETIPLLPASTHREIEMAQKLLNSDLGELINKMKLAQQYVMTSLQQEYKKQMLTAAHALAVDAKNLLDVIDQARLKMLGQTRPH
Chain of Follistatin (Homo sapiens) (P19883 whole entry, looked up): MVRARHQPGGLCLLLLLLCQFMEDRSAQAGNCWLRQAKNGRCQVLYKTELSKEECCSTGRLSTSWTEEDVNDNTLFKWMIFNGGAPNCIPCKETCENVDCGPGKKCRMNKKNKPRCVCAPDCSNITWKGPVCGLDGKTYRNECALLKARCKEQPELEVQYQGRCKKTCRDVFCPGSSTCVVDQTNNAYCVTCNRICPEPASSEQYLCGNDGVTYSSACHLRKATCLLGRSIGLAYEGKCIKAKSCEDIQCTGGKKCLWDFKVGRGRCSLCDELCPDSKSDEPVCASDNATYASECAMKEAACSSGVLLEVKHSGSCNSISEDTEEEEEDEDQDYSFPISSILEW

| SMILES | composite z-score (Albumin (Bos taurus)) | composite Z-score [1] | composite z-score [2] | composite z-score [3] | composite z-score [4] | composite z-score [5] | composite z-score [6] | composite z-score (Sam68 (KHDRBS1)) | composite z-score [7] | composite z-score [8] | composite z-score [9] | composite z-score [10] | composite z-score [11] | composite z-score [12] | composite z-score [13] | composite z-score [14] | z-score [15] | composite z-score (Lefty1) | composite z-score [16] | z-score [17] |
| --- | --- | --- | --- | --- | --- | --- | --- | --- | --- | --- | --- | --- | --- | --- | --- | --- | --- | --- | --- | --- |
| O=C1C[C@@](C(=O)NCC(F)(F)F)(c2ccc([N+](=O)[O-])cc2)[C@@H](c2ccc(CO)cc2)N1C1CCCCC1 | 0.52 | 0.391 (inactive) | 0.0488 | 0.0257 | 0.685 | 3.17 | 1.21 | 1.29 | 0.489 | 1.15 | 2.22 | 1.22 | 0.847 | 0.956 | 1.47 | 1.28 | 0.0267 | 0.761 | 0.861 | 0.414 (inactive) |
| C=CCOC(=O)[C@H]1[C@@H]2C(=O)O[C@@H](c3ccccc3)[C@@H](c3ccccc3)N2[C@@H](c2ccc(OCCOC(=O)[C@H]3C[C@H]4C(=O)N[C@@H](CCCC[N+](C)(C)C)C(=O)N4[C@H]3c3cccc(OCCO)c3)cc2)[C@]12C(=O)Nc1ccc(I)cc12 | -0.0737 | 0.197 (inactive) | -0.208 | -0.161 | 0.108 | 0.365 | 0.072 | 0.489 | 0.578 | 1.13 | 1.21 | 0.915 | 0.293 | 0.82 | 1.34 | 1.7 | -1.45 | 0.761 | 0.19 | -0.678 (inactive) |
| [N-]=[N+]=NCc1ccccc1[C@H]1OC(c2ccc(OCCCO)cc2)=N[C@@]1(CCS(=O)(=O)c1ccccc1)C(N)=O | 0.736 | 0.0553 (inactive) | 0.302 | 0.123 | 0.878 | 3.31 | 1.71 | 1.3 | -0.0208 | 1.2 | 2.08 | 1.18 | 0.238 | 1 | 1.18 | 1.26 | -1.14 | -0.456 | 1.16 | -3.95 (inactive) |
| COCC(=C=CC[C@H](O)c1ccc(OCCO)cc1)C[C@H](O)COCc1ccccc1 | 0.589 | 0.0082 (inactive) | -0.123 | -0.14 | 0.561 | 1.07 | 0.476 | 0.703 | 0.538 | 0.654 | 1.35 | 0.887 | 0.453 | 0.31 | 1.21 | 0.372 | 0.743 | 0.722 | 0.624 | -0.627 (inactive) |
| O=C1O[C@@H](c2ccccc2)[C@@H](c2ccccc2)N2[C@@H](c3ccc(O)cc3)[C@]3(C(=O)Nc4ccc(C#CC5=CCCCC5)cc43)[C@@H](C(=O)N3CCN(c4ncccn4)CC3)[C@H]12 | 0.475 | 0.131 (inactive) | -0.0328 | -0.111 | 0.573 | 1.72 | 0.299 | 1.29 | 0.363 | 1.11 | 0.567 | 1.19 | 1.24 | 0.811 | 1.22 | 1.1 | -0.367 | 0.68 | 0.262 | 0.745 (inactive) |
| COc1ccc([Si](C)(C)[C@H]2[C@H](CC(=O)N3Cc4ccccc4C[C@H]3CO)O[C@@]3(C(=O)N(Cc4cccc(N5CCCCC5=O)c4)c4ccccc43)[C@@H]2C)cc1 | 0.26 | 0.424 (inactive) | -0.0044 | -0.14 | 0.498 | 0.951 | 0.0263 | 0.724 | 1.19 | 1.05 | 1.57 | 0.307 | 0.566 | 0.378 | 1.3 | 1.58 | 0.925 | 1.53 | 0.292 | -0.0418 (inactive) |
| C=CCNC(=O)[C@@H]1[C@H]2C(=O)O[C@H](c3ccccc3)[C@H](c3ccccc3)N2[C@H](c2ccc(OCCO)cc2)[C@@]12C(=O)N(C(=O)OCCOC)c1ccc(C#CC3=CCCCC3)cc12 | 0.498 | 0.223 (inactive) | 0.144 | -0.0832 | 0.621 | 0.634 | 0.923 | 1.3 | 0.606 | 1.15 | 0.864 | 1.23 | 0.677 | 0.871 | 1.31 | 0.985 | -1.03 | 1.05 | 0.522 | -1.25 (inactive) |
| C=CCOC(=O)[C@@H]1[C@H]2C(=O)O[C@H](c3ccccc3)[C@H](c3ccccc3)N2[C@H](c2ccc(OCCOC(=O)[C@H]3C[C@H]4C(=O)N[C@@H](CC(C)C)C(=O)N4[C@H]3c3ccc(O)cc3)cc2)[C@@]12C(=O)Nc1ccc(I)cc12 | -1.13 | 0.761 (inactive) | 0.154 | -0.153 | 0.609 | 2.3 | 0.103 | 1.31 | 0.959 | 1.22 | 2.17 | 1.19 | 0.538 | 0.623 | 1.5 | 1.87 | -0.176 | 1.52 | 0.747 | -0.646 (inactive) |
| C=CCNC(=O)[C@H]1[C@@H]2C(=O)O[C@@H](c3ccccc3)[C@@H](c3ccccc3)N2[C@@H](c2ccccc2OCCO)[C@]12C(=O)N(C(=O)OCCOC)c1ccc(C#CC3=CCCCC3)cc12 | -0.286 | -0.0127 (inactive) | 0.345 | 0.148 | 0.55 | 1.33 | 1.01 | 1.3 | 0.51 | 0.942 | 0.108 | 1.24 | 0.369 | 0.975 | 1.21 | 0.685 | -0.295 | 0.885 | 0.993 | -1.48 (inactive) |
| COC(=O)[C@@]1(Cc2ccc(OC)cc2)[C@H]2c3cc(C(=O)N(C)C)n(Cc4ccccc4)c3C[C@H]2CN1C(=O)c1ccccc1 | 0.864 | -0.96 (inactive) | 0.0372 | -0.0505 | 0.366 | 1.86 | 0.421 | 0.92 | -0.393 | 0.435 | 3.25 | 1.14 | 0.649 | -0.228 | -0.0192 | -0.825 | 2.63 | -0.244 | 0.578 | 0.84 (inactive) |
| O=C1OCCC=C[C@H]2OC34C=CCN(c5ccc(Cl)cc5)C(=O)[C@H]3N(CCCCCO)C(=O)[C@@H]4C12 (stereo not given in full) | 0.772 | 0.728 (inactive) | -0.0663 | -0.0714 | 0.873 | 0.848 | 0.281 | 0.25 | -0.27 | -1.21 | 3.41 | -0.457 | -0.226 | -0.929 | -0.514 | -0.297 | 2.6 | -0.314 | -0.21 | -1.31 (inactive) |
